Results: PubChem BioAssay AID1159580 (chemical genetic matrix, 2015)
The campaign covered roughly 5,500 compounds. About 2,000 (36%) were called active. Not shown: some 18% with an inconclusive outcome. Rule as the data show it: active = normalized growth mostly below about 0.91 (no sharp cut-off); inconclusive = no clear call, values can overlap the other calls; inactive = mostly above about 0.92. This is one part of the list.

Test: chemical genetic growth profiling, strain panel (AID 1159580);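 also: tested at 20 µM; growth read once vehicle control cultures reached saturation at 30 °C; 1 = growth at the plate median or of vehicle wells; lower values mean less growth of the strain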
Settings: growth OD
[1] = S. cerevisiae deletion strains, locus YAL013W, strain DEP1, hits give low values
[2] = S. cerevisiae deletion strains, locus YBR021W, strain FUR4, hits give low values
[3] = S. cerevisiae deletion strains, locus YBR229C, strain ROT2, hits give low values
[4] = S. cerevisiae deletion strains, locus YCL029C, strain bik1, hits give low values
[5] = S. cerevisiae deletion strains, locus YDL035C, strain GPR1, hits give low values
[6] = S. cerevisiae deletion strains, locus YDL074C, strain BRE1, hits give low values
[7] = S. cerevisiae deletion strains, locus YDL101C, strain DUN1, hits give low values
[8] = S. cerevisiae deletion strains, locus YDL134C, strain PPH21, hits give low values
[9] = S. cerevisiae deletion strains, locus YDL192W, strain arf1, hits give low values
[10] = S. cerevisiae deletion strains, locus YDR101C, strain arx1, hits give low values
[11] = S. cerevisiae deletion strains, locus YDR162C, strain NBP2, hits give low values
[12] = S. cerevisiae deletion strains, locus YDR318W, strain mcm21, hits give low values
[13] = S. cerevisiae deletion strains, locus YDR388W, hits give low values
[14] = S. cerevisiae deletion strains, locus YDR502C, strain sam2, hits give low values
[15] = S. cerevisiae deletion strains, locus YEL061C, strain CIN8, hits give low values
[16] = S. cerevisiae deletion strains, locus YER110C, hits give low values
[17] = S. cerevisiae deletion strains, locus YER155C, strain BEM2, hits give low values
[18] = S. cerevisiae deletion strains, locus YER167W, strain BCK2, hits give low values
[19] = S. cerevisiae deletion strains, locus YGL078C, strain dbp3, hits give low values
[20] = S. cerevisiae deletion strains, locus YGL086W, strain mad1, hits give low values
[21] = S. cerevisiae deletion strains, locus YGL248W, strain PDE1, hits give low values
[22] = S. cerevisiae deletion strains, locus YGR078C, strain PAC10, hits give low values
[23] = S. cerevisiae deletion strains, locus YGR135W, strain pre9, hits give low values
[24] = S. cerevisiae deletion strains, locus YGR229C, strain SMI1, hits give low values
[25] = S. cerevisiae deletion strains, locus YGR252W, strain gcn5, hits give low values
[26] = S. cerevisiae deletion strains, locus YHR030C, strain SLT2, hits give low values
[27] = S. cerevisiae deletion strains, locus YHR079C, strain IRE1 (second series), hits give low values
[28] = S. cerevisiae deletion strains, locus YHR094C, strain hxt1, hits give low values
[29] = S. cerevisiae deletion strains, locus YHR129C, strain ARP1, hits give low values
[30] = S. cerevisiae deletion strains, locus YHR200W, strain rpn10, hits give low values
[31] = S. cerevisiae deletion strains, locus YIL066C, strain RNR3, hits give low values
[32] = S. cerevisiae deletion strains, locus YIL073C, strain SPO22, hits give low values
[33] = S. cerevisiae deletion strains, locus YIL125W, strain kgd1, hits give low values
[34] = S. cerevisiae deletion strains, locus YIR030C, strain dcg1, hits give low values
[35] = S. cerevisiae deletion strains, locus YJL095W, strain BCK1, hits give low values
[36] = S. cerevisiae deletion strains, locus YJL134W, strain LCB3, hits give low values
[37] = S. cerevisiae deletion strains, locus YJL168C, strain set2, hits give low values
[38] = S. cerevisiae deletion strains, locus YJL187C, strain SWE1 (second series), hits give low values
[39] = S. cerevisiae deletion strains, locus YJR043C, strain POL32, hits give low values
[40] = S. cerevisiae deletion strains, locus YJR075W, strain HOC1, hits give low values
[41] = S. cerevisiae deletion strains, locus YKL009W, strain mrt4, hits give low values
[42] = S. cerevisiae deletion strains, locus YKL068W, hits give low values
[43] = S. cerevisiae deletion strains, locus YKL085W, strain MDH1 (second series), hits give low values
[44] = S. cerevisiae deletion strains, locus YKL085W, strain MDH1, hits give low values
[45] = S. cerevisiae deletion strains, locus YKL190W, strain CNB1, hits give low values
[46] = S. cerevisiae deletion strains, locus YKR001C, strain vps1, hits give low values
[47] = S. cerevisiae deletion strains, locus YLR039C, strain RIC1, hits give low values
[48] = S. cerevisiae deletion strains, locus YLR058C, strain SHM2, hits give low values
[49] = S. cerevisiae deletion strains, locus YLR102C, strain apc9, hits give low values
[50] = S. cerevisiae deletion strains, locus YLR262C, strain YPT6, hits give low values
[51] = S. cerevisiae deletion strains, locus YLR268W, strain sec22, hits give low values
[52] = S. cerevisiae deletion strains, locus YLR330W, strain CHS5, hits give low values
[53] = S. cerevisiae deletion strains, locus YLR342W, strain FKS1 (second series), hits give low values
[54] = S. cerevisiae deletion strains, locus YLR371W, strain rom2, hits give low values
[55] = S. cerevisiae deletion strains, locus YLR418C, strain cdc73, hits give low values
[56] = S. cerevisiae deletion strains, locus YML016C, strain PPZ1, hits give low values
[57] = S. cerevisiae deletion strains, locus YML032C, strain rad52, hits give low values
[58] = S. cerevisiae deletion strains, locus YML124C, strain tub3, hits give low values
[59] = S. cerevisiae deletion strains, locus YMR078C, strain ctf18, hits give low values
[60] = S. cerevisiae deletion strains, locus YMR223W, strain ubp8, hits give low values
[61] = S. cerevisiae deletion strains, locus YMR263W, strain SAP30, hits give low values
[62] = S. cerevisiae deletion strains, locus YMR307W, strain GAS1, hits give low values
[63] = S. cerevisiae deletion strains, locus YNL067W, strain RPL9B, hits give low values
[64] = S. cerevisiae deletion strains, locus YNL153C, strain GIM3, hits give low values
[65] = S. cerevisiae deletion strains, locus YNL233W, strain BNI4, hits give low values
[66] = S. cerevisiae deletion strains, locus YNL250W, strain rad50, hits give low values
[67] = S. cerevisiae deletion strains, locus YNL271C, strain bni1, hits give low values
[68] = S. cerevisiae deletion strains, locus YNL298W, strain CLA4, hits give low values
[69] = S. cerevisiae deletion strains, locus YNL307C, strain MCK1, hits give low values
[70] = S. cerevisiae deletion strains, locus YNR052C, strain pop2, hits give low values
[71] = S. cerevisiae deletion strains, locus YOL006C, strain TOP1, hits give low values
[72] = S. cerevisiae deletion strains, locus YOL012C, strain htz1
[73] = S. cerevisiae deletion strains, locus YOL147C, strain pex11, hits give low values
[74] = S. cerevisiae deletion strains, locus YOR061W, strain CKA2, hits give low values
[75] = S. cerevisiae deletion strains, locus YOR069W, strain VPS5, hits give low values
[76] = S. cerevisiae deletion strains, locus YOR136W, strain idh2, hits give low values
[77] = S. cerevisiae deletion strains, locus YOR144C, strain elg1, hits give low values
[78] = S. cerevisiae deletion strains, locus YOR184W, strain ser1, hits give low values
[79] = S. cerevisiae deletion strains, locus YOR316C, strain cot1, hits give low values
[80] = S. cerevisiae deletion strains, locus YPL055C, strain LGE1, hits give low values
[81] = S. cerevisiae deletion strains, locus YPR119W, strain clb2, hits give low values
[82] = S. cerevisiae deletion strains, locus YPR141C, strain kar3, hits give low values
[83] = S. cerevisiae deletion strains, locus YPR163C, strain tif3, hits give low values
[84] = S. cerevisiae deletion strains, locus YPR167C, strain met16, hits give low values
[85] = S. cerevisiae deletion strains, strain wtn01, hits give low values
[86] = S. cerevisiae strains, strain wild type, hits give low values

Measured: normalized growth

CCC(=O)c1ccc2c(c1)N(CC(C)N(C)C)c1ccccc1S2 (configuration not stated)
inactive: [1] 0.983 | [2] 0.88 | [3] 0.994 | [4] 1.02 | [5] 0.979 | [6] 0.95 | [7] 0.986 | [8] 0.96 | S. cerevisiae deletion strains, locus YDL185W, strain tfp1, hits give low values 0.995 | [9] 1.01 | [10] 1.01 | [11] 0.988 | [12] 0.994 | [13] 1 | [14] 0.986 | [15] 0.998 | [16] 1.02 | [17] 0.989 | [18] 0.998 | [19] 1.01 | [20] 0.99 | [21] 0.966 | [22] 0.992 | [23] 0.97 | [24] 0.949 | [25] 0.806 | [26] 0.997 | [27] 1.01 | [28] 1.02 | [29] 0.993 | [30] 1 | [31] 0.985 | [32] 1.01 | [33] 1.01 | [34] 1.01 | [35] 0.889 | [36] 0.996 | [37] 1 | [38] 0.99 | [39] 0.96 | [40] 0.99 | [41] 0.999 | [42] 0.999 | [43] 0.999 | [44] 0.999 | [45] 0.99 | [46] 0.967 | [47] 1.3 | [48] 0.985 | [49] 1.02 | [50] 1.35 | [51] 0.986 | [52] 0.996 | [53] 0.921 | [54] 1.03 | [55] 0.9 | [56] 0.994 | [57] 0.982 | [58] 1.01 | [59] 1.01 | [60] 0.963 | [61] 0.973 | [62] 1.01 | [63] 0.99 | [64] 0.98 | [65] 0.951 | [66] 1.01 | [67] 1.01 | [68] 1.01 | [69] 0.996 | [70] 1 | [71] 0.852 | [72] 0.881 | [73] 1.01 | [74] 0.999 | [75] 0.996 | [76] 1 | [77] 1.01 | [78] 1.01 | [79] 1.02 | [80] 0.949 | [81] 1.01 | [82] 1.01 | [83] 1 | [84] 1.02 | [85] 0.99 | [86] 0.991

CC(CN1c2ccccc2Sc2cccnc21)N(C)C (configuration not stated)
inactive: [1] 1.02 | [2] 0.987 | [3] 1.02 | [4] 0.988 | [5] 1.02 | [6] 1.04 | [7] 1.03 | [8] 1.01 | [9] 0.993 | [10] 0.979 | S. cerevisiae deletion strains, locus YDR150W, strain NUM1, hits give low values 1.02 | [11] 1.04 | [12] 0.983 | [13] 0.994 | [14] 1.01 | [15] 1.02 | [16] 0.978 | [17] 1.01 | [18] 1.02 | [19] 0.988 | [20] 0.992 | [21] 1.02 | [22] 1.02 | [23] 1.01 | [24] 1.05 | [25] 0.956 | [26] 1.01 | [27] 0.999 | [28] 1 | [29] 1 | [30] 0.995 | [31] 1.01 | [32] 0.999 | [33] 0.999 | [34] 0.992 | [35] 1.01 | [36] 1.05 | [37] 0.998 | [38] 1.02 | [39] 1.01 | [40] 1.02 | [41] 1 | [42] 1 | [43] 0.995 | [44] 0.995 | [45] 1.03 | [46] 0.999 | [47] 1.06 | [48] 1.01 | [49] 0.991 | [50] 1.15 | [51] 0.998 | [52] 1.01 | [53] 1.03 | [54] 0.995 | [55] 1.04 | [56] 1.02 | [57] 0.989 | [58] 0.998 | [59] 0.999 | [60] 0.995 | [61] 1.03 | [62] 1.06 | [63] 1.02 | S. cerevisiae deletion strains, locus YNL128W, strain TEP1, hits give low values 1.02 | [64] 1.03 | [65] 1.01 | [66] 0.992 | [67] 1.01 | [68] 0.988 | [69] 0.991 | S. cerevisiae deletion strains, locus YNL322C, strain KRE1, hits give low values 1.01 | [70] 0.994 | [71] 1.03 | [72] 0.957 | [73] 0.991 | [74] 1.02 | [75] 1 | [76] 0.979 | [77] 0.999 | [78] 0.985 | [79] 0.997 | [80] 1.04 | S. cerevisiae deletion strains, locus YPL241C, strain CIN2, hits give low values 1 | [81] 0.995 | [82] 0.997 | [83] 1 | [84] 1 | [85] 1.01 | [86] 1.01
